This is an account of results in PubChem BioAssay AID2014 (Sanford-Burnham Center for Chemical Genomics, 2009).

Among all 290,000 compounds or so, about 3,000 (1%) were called active. No rule for the calls is given here. Only a selection was taken, and actives are over-represented in it overall.

The term inhibition denotes the drop in the measured response relative to a control, in per cent.

In the test the target is Polyadenylate-binding protein 1 (Homo sapiens) (UniProt P11940). The test is described as follows: blockers of PABP interaction with poly(A) – biochemical, fluorescence polarization, uHTS, primary screen (AID 2014).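 Also: calls also rest on retests at 20 µM and on dose response follow-up.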 To be noted: PABP-poly(A) RNA binding, stronger effect = higher value. (Fluorescence polarisation rises when a labelled molecule tumbles more slowly, as on binding a larger partner.)
Sequence of Polyadenylate-binding protein 1 (Homo sapiens) (P11940 whole entry, looked up): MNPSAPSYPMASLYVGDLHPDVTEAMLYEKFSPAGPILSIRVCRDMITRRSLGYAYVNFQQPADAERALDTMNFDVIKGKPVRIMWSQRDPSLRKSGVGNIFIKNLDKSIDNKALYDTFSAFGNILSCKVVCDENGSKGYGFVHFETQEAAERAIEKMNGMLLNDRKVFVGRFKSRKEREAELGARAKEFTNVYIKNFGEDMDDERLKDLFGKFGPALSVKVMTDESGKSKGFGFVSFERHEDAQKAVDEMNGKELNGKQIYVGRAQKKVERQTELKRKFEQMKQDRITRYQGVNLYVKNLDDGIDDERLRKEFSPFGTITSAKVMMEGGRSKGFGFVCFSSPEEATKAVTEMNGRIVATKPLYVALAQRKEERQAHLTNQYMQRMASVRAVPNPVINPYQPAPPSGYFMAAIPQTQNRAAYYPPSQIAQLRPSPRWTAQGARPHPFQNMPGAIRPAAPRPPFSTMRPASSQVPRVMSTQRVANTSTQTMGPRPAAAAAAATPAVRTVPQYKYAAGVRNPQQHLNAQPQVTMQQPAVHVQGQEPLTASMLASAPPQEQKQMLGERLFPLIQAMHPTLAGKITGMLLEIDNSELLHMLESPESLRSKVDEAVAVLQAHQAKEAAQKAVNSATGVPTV

For `Fc1ccccc1N=C1Nc2cccc3cccc1c23`, under “at 35 µM”, the inhibition is -10.8% (inactive). Turning to `CN1/C(=c2/s/c(=C3/C(=O)N(c4ccccc4)NC3=Nc3ccccc3)n(C)c2=O)C(C)(C)c2ccccc21`, the inhibition (at 35 µM) was 79.2% (active).

In the case of `O=C(CNC(=O)c1ccccc1F)c1ccc(Br)cc1`, the inhibition (at 35 µM) was 0.1% (inactive). Turning to `Cn1ncc(Br)c1C(=O)NC1CCCC1`, for the setting “at 35 µM”, the inhibition was 2.8% (inactive).

As for `CCOC(=O)C1(CCOc2ccccc2)CCN(Cc2cc(OC)cc(OC)c2)CC1`, where the note is “at 35 µM”, the inhibition is 10.8% (inactive).

Take `COCCN1C(=O)N(c2ccc(Cl)cc2)C(=O)C1CC(=O)Nc1cc(OC)cc(OC)c1` (stereo not drawn): the inhibition (at 35 µM) was -6.1% (inactive). For the compound `COc1ccc(C(CNC(=O)COc2ccc([N+](=O)[O-])cc2)N2CCCCC2)cc1` (stereo not drawn), the inhibition (at 35 µM) is 1% (inactive). On the same count and under the same terms, the same measure for `Nc1nc(SCC(=O)Nc2cc(C(F)(F)F)ccc2Cl)[nH]c(=O)c1NC(=O)c1ccco1`: 2.8% (inactive); for `CC1CCCCN1C(=O)CCS(=O)(=O)Cc1ccccc1` (stereo not drawn): 9.6% (inactive); for `COc1cc(C(F)(F)F)c(C(=O)N(C)c2ccc(Cl)cc2)cn1`: -5.6% (inactive). The same measure, in the same setting: as for `Cc1nc2c(c(=O)n1Cc1ccco1)c1nc3ccccc3nc1n2Cc1ccccc1`, the figure is 57.3% (active); as for `CNC(=O)CN1C(=O)NC(c2ccccc2)(c2ccccc2)C1=O`, -6.2% (inactive); as for `COc1ccccc1OCCCC(=O)Nc1ccc2c(c1)OCCO2`, 3.8% (inactive). On the same count and under the same terms, the same measure for `C=CCn1cc(Cl)cc(C(=O)Nc2ccccc2)c1=O`: -10% (inactive); for `Cc1cc(NC(=O)CN2CCCC(C)C2)n(-c2nc3ccccc3s2)n1` (stereo not drawn): 5.3% (inactive). As to `COc1ccc(N(Cc2ccc(N(C)C)cc2)C(=O)c2ccc(S(C)(=O)=O)cc2)cc1`, where the note is “at 35 µM”, the inhibition was -1.6% (inactive). The same measure, in the same setting: the same measure for `COc1ccc([N+](=O)[O-])cc1N(CC(=O)Nc1ccccc1C(=O)N1CCOCC1)S(C)(=O)=O`: -5.6% (inactive); for `CCOc1cccc(=O)c2c(C)n(CC3CCCO3)c(C)c12` (stereo not drawn): 92.6% (active). `O=C(NCc1cccc(C(F)(F)F)c1)c1cccc(S(=O)(=O)N2CCN(Cc3ccccc3)CC2)c1`: the inhibition (at 35 µM) is -3.2% (inactive). For `C=CCN1C=C2C(=O)C(C)(OC(=O)CCc3ccccc3)C(=O)C=C2C=C1c1ccc(C#N)cc1` (stereo not drawn), the inhibition is 38.3% (active) (at 35 µM) and 80.1% (confirmation repeats, at 20 µM). As to `Cc1ccc(NC(=O)Cc2nnc(SCC(=O)Nc3nncs3)n2C)cc1`, where the note is “at 35 µM”, the inhibition was -10.3% (inactive).

For `Cc1cc(F)ccc1S(=O)(=O)N1CCCOC1CNC(=O)C(=O)NCCC1=CCCCC1` (stereo not drawn), under “at 35 µM”, the inhibition is 0.9% (inactive). In the case of `CCOC(=O)N1CC=C2C(C#N)=C(N)C(C#N)(C#N)[C@H](c3cccs3)[C@H]2C1`, the inhibition (at 35 µM) is 82.2% (active). Take `Cc1ccc(CNC(=O)CCN2C(=O)[C@@H]3Cc4ccccc4CN3C2=O)cc1`: the inhibition (at 35 µM) was 10.4% (inactive). The same measure, in the same setting: as for `CC1(c2ccc3ccccc3c2)NC(=O)N(CC(N)=O)C1=O` (stereo not drawn), the figure is -4.5% (inactive); as for `CN(C(=O)COC(=O)c1cc(-c2ccco2)nc2ccccc12)C1CCS(=O)(=O)C1` (stereo not drawn), 77.7% (active). Still for that read-out and setting: the same measure for `Cc1cc(OC(=O)c2c(Cl)cccc2Cl)nc(C)n1`: 8.5% (inactive). On to `COc1ccc2oc(=O)cc(CN3CCOCC3)c2c1`, for which the inhibition (at 35 µM) was 10.8% (inactive). Same read-out and setting: as for `Cc1ccc2c(c1)N(CC(=O)N1CCOCC1)C(=O)CO2`, the figure is 2.5% (inactive); as for `O=[N+]([O-])c1ccccc1/C=C/CN1CCC(O)CC1`, 4.7% (inactive); as for `C=CCn1c(SCc2csc(C)n2)nc2scc(-c3ccc(C)o3)c2c1=O`, 6.5% (inactive). Same read-out and setting: the same measure for `Cc1ccc(Cn2c(C)nc3c(c2=O)c2nc4ccccc4nc2n3Cc2ccco2)cc1`: 17.9% (inactive). With `CC(C)(C)C(=O)CN1C2=NCCN2c2ccccc21`, the inhibition (at 35 µM) is -8.1% (inactive). As to `COc1cccc(C2Nc3cccc4cccc(c34)N2)c1`, the inhibition is, setting by setting: (at 35 µM) 25.6% (active); (confirmation repeats, at 20 µM) 72.2%. With `COc1ccc(C(=O)Nc2ccc(C3(C#N)CCCC3)cc2)cc1OC`, where the note is “at 35 µM”, the inhibition is -5.5% (inactive). As to `COc1ccccc1NC(=O)c1cc(N2C(=O)C3C4CCC(C4)C3C2=O)ccc1Cl` (stereo not drawn), the inhibition (at 35 µM) was 1.6% (inactive).

With `O=C(Cc1ccccc1F)NC1CCSc2ccccc21` (stereo not drawn), the inhibition (at 35 µM) was 0.4% (inactive). As to `COc1ccc2c(C)c(CCC(=O)NC3CC3)c(=O)oc2c1C`, under “at 35 µM”, the inhibition is 11.8% (inactive). The same measure, in the same setting: the same measure for `COc1cccc(CNc2ncc(-c3ccccc3)n2C)c1`: -1.9% (inactive). In the case of `CCc1nnc(NC(=O)Cc2cccs2)s1`, the inhibition (at 35 µM) is 10.4% (inactive). Consider `Cn1c(CCc2ccccc2)nnc1SCC(N)=O`, for which the inhibition (at 35 µM) is -5.2% (inactive).

For the compound `Cc1ccc(C)c(SCc2nc3sc(C(=O)O)c(C)c3c(=O)[nH]2)c1`, the inhibition (at 35 µM) is -4% (inactive). With `COc1ccc(CN2CCCC(CNC(=O)c3ccc(F)cc3)C2)cc1OC` (stereo not drawn), the inhibition (at 35 µM) was 79.6% (active) and the inhibition (confirmation repeats, at 20 µM) was 74.7%. Turning to `Cc1cc(C)c(C(N)=O)c(Cl)n1`, the inhibition (at 35 µM) was 74.6% (active) and the inhibition (confirmation repeats, at 20 µM) was 79.1%. Turning to `CCN(CC)c1ccc2cc(C(N)=O)/c(=N\NC(=O)c3ccncc3)oc2c1`, the inhibition (at 35 µM) was 1.8% (inactive).

As to `CCOc1ccc(-n2c(O)c(/C=N/Nc3nc(C)cc(C)n3)c3ccccc3c2=O)cc1`, for the setting “at 35 µM”, the inhibition is 9% (inactive). For the compound `COc1ccc(-n2ncc3c2CC(C)(C)CC3NC(=O)CCc2c(C)noc2C)cc1` (stereo not drawn), where the note is “at 35 µM”, the inhibition is 9.7% (inactive). Still for that read-out and setting: as for `O=C1CCNCCN1[C@H](CO)Cc1ccccc1`, the figure is -8.7% (inactive); as for `O=C(O)c1ccc2c(=O)n3c(nc2c1)/C(=C/c1ccc(OC(F)F)cc1OC(F)F)CC3`, 5.3% (inactive); as for `O=C1CCCC2=C1C(c1cccs1)CC(=O)N2c1ccc(F)cc1` (stereo not drawn), -1.2% (inactive). On the same count and under the same terms, as for `C[N+]1(CCNC(=O)/C=N/O)CCCCC1`, the figure is 63.4% (active); as for `CCc1nnc(NC(=O)c2nc3nccc(C)n3n2)s1`, -2.3% (inactive).

For `S=C(NCCc1ccccc1)N1CCn2cccc2C1c1ccncc1` (stereo not drawn), where the note is “at 35 µM”, the inhibition is 6.4% (inactive). On the same count and under the same terms, the same measure for `Cc1cc2c(=O)n(CC(=O)NCC(=O)Nc3ccc(C(C)C)cc3)cnc2s1`: 9.1% (inactive); for `C=CCNc1nnc(C)c2ccccc12`: -0.7% (inactive); for `CC(=O)N1c2ccc(S(=O)(=O)NCCC(=O)N(C)C3CCCCC3)cc2CC1C` (stereo not drawn): 3.5% (inactive). As for `Oc1ccc(C2Nc3cccc4cccc(c34)N2)cc1`, under “at 35 µM”, the inhibition was 69.2% (active). Same read-out and setting: the same measure for `COC(=O)c1sccc1NC(=O)c1ccc(Cl)cc1`: 4.7% (inactive). The same measure, in the same setting: the same measure for `O=Cc1cn(-c2ccccc2)nc1-c1ccccn1`: -6.6% (inactive).
